Source: PubChem BioAssay (NCI)
About 83,000 compounds went through this panel and 20% of them were active in at least one assay; those are over-represented in the sample as a whole.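 96-well plates, one dose, 48 hours. Percent growth reported; active if below 10.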 Unmarked numbers belong to inactive results. Activity calls are given as the source filed them.

system: MCF7 breast; assay: NCI-60 one-dose screen, 48 h (100 = growth as untreated, 0 = no growth, -100 = all killed); conditions: 10 µM unless noted
Method: Growth inhibition of the MCF7 human tumor cell line is measured as a screen for anti-cancer activity. Cells are grown in 96 well plates and exposed to the test compound for 48 hours. Compounds are tested at a single concentration, which is 10^-5 M for most compounds. The reported endpoint is percent growth (GI% or GIPRCNT), where numbers from 0 - 100% represent growth inhibition, and numbers from -100% - 0 represent cell death. For example, a value of 40 represents 60% growth inhibition. A value of 0 means no net growth occurred over the course of the experiment. A value of -40 indicates 40% of cells at the beginning of the experiment died by the end of the experiment. A value of -100 means all cells are dead at the end of the experiment.
NCI-60 Human Tumor Cell Lines Screen was performed using the standard one-dose NCI protocol, which is described in more detail at https://dtp.cancer.gov/discovery_development/nci-60/default.htm.
Compounds with GIPRCNT values below 10 were considered active. Activity score was based on GIPRCNT using the following formula: […]
Score is 0 for GIPRCNT values of 100 or above, 50 for GIPRCNT values of 0, and 100 for GIPRCNT values of -100.

Row | Compound | growth
1 | CC/C=C\C/C=C\C[C@H](O)C/C=C1/C(=O)C=C[C@@H]1C/C=C\CCCC(=O)O | 23.6%
2 | O=C(Cc1ccc(F)c(F)c1)Nc1cc(C2(C(F)(F)F)CC2)nn1Cc1ccccc1 | -7.28% (active)
3 | COc1cccc(-c2nc3sccn3c2-c2ccnc(NCCNS(=O)(=O)c3ccc(C(F)(F)F)cc3)c2)c1 | 19.5%
4 | Cc1ccc(/C=C/c2c(C(=O)/C=C/c3ccc(Cl)cc3)c(C)nc3ccccc23)cc1 | 12.8%
5 | COc1cc(C2CC(=O)Nc3c2c(C)nn3-c2nc3ccccc3[nH]2)cc2c1OCC(=O)N2 (stereo not given) | 56.9%
6 | CC(C)C(NC(=O)C1(NC(=O)OCc2ccccc2)CCCC1)C(=O)O (stereo not given) | 105%
7 | O=C(COc1ccc(/C=C2\Oc3ccccc3C2=O)cc1)Nc1nc2ccccc2s1 | 120%
8 | Cc1cc(NCc2cc(Nc3ccnc4cc(Cl)ccc34)ccc2F)nc(Cl)n1 | 30%
9 | COC(=O)[C@]12CC[C@@H](C)[C@H](C)[C@@H]1C1=CC[C@@H]3[C@@]4(C)C(C=O)=C[C@@](C)(COS(C)(=O)=O)[C@@H]4C(=O)C[C@@]3(C)[C@]1(C)CC2 | 18.3%
10 | COc1cccc(-c2nn(-c3ccccc3)cc2-c2ccnc(NCCCNC(=O)Nc3ccc(Cl)c(Cl)c3)c2)c1 | 5.21% (active)
11 | CN(C)c1ccc(-c2ccc3[nH]c(=O)nc(-c4ccccc4)c3c2)cn1 | 25.9%
12 | C=C1C(=O)O[C@H]2[C@H]1CC/C(COC(=O)C(=O)c1c[nH]c3ccccc13)=C\CC[C@@]1(C)O[C@@H]21 | -16.9% (active)
13 | Oc1c(CN2CCCC2)cc(COCc2ccc(Br)cc2)c2cccnc12 | 11.7%
14 | CC(C)CC(NC(=O)CN(Cc1ccccc1)S(C)(=O)=O)C(=O)O (stereo not given) | 90.5%
15 | OC(COc1ccccc1Cl)COc1ccccc1Cl | 94.8%
16 | Cc1c(C)c2c(c(C)c1OCC(=O)O)CC[C@@](C)(CCC[C@@H](C)CCC[C@@H](C)CCCC(C)C)O2 | 15.6% [50 µM]
17 | COc1ccc(C2=Nc3c(N)ncnc3NC(c3ccc4c(c3)OCO4)C2)cc1 (stereo not given) | 76.1%
18 | CCOC(=O)/C=C/c1cc2cc(-c3csc4ccccc34)ccc2[nH]1 | 34.6%
19 | N#Cc1c(-c2ccccn2)[nH]c(=S)[nH]c1=O | 95.1%
20 | COc1cccc(-c2nc3sccn3c2-c2ccnc(NCCNS(=O)(=O)c3cccc(Cl)c3)c2)c1 | 43.2%

Row | Compound | growth
21 | CCN1C(=O)N(CC)C2Nn3c(s/c(=C4\C(=O)N(C)c5ccccc54)c3=O)=NC21 (stereo not given) | 13.5%
22 | COc1ccc(C(=O)Nn2c(NCC(=O)N3c4ccccc4Sc4ccccc43)nnc2-c2ccc(O)cc2)cc1 | 111%
23 | N#Cc1c(N)nc2c(C#N)c(NC(=O)c3ccccc3)nn2c1-c1ccccc1 | 75.8%
24 | O=C1/C(=C/c2ccc(F)cc2)C=C(c2ccccc2)N1CCc1ccccc1 | 50.4%
25 | Clc1cc(Cl)cc(Nc2ccc3cc(OCCCN4CCOCC4)ccc3n2)c1 | 8.56% (active)
26 | CC(CN1CCCCC1)C(=O)c1ccccc1 (stereo not given) | 91%
27 | O=[N+]([O-])c1ccc(C2CC(c3ccccc3)=Nc3ccccc3S2)cc1 (stereo not given) | 32.6%
28 | COc1cccc(-c2nn(-c3ccccc3)cc2-c2ccnc(NCCCNC(=O)c3ccccc3)c2)c1 | 33.4%
29 | COCCc1ccc(OCC(O)CNC(C)C)cc1 (stereo not given) | 101%
30 | COc1ccc2oc3c(C)c4c(c(C)c3c2c1)C(=O)N(Cc1ccccc1)C4=O | 95.5%
31 | CCCCCCCCCCCCCCCCCCOc1ccccc1CC(=O)OCCC[N+](C)(C)C | 46.5%
32 | COc1cc(-c2n/c(=C\c3c(O)[nH]c4ccc(Cl)cc34)cc3c2=Nc2ccccc2-3)cc(OC)c1OC | 0.83% (active)
33 | Cc1ccc2nc(C)c(-c3nnc(SCc4ccc(C#N)cc4)o3)n2c1 | 77.8%
34 | Fc1cnc(NC2CC2)nc1-c1cnc2ccc(N3CCOCC3)cn12 | 2.32% (active)
35 | N#Cc1c(N)nn(C(=O)c2ccc(NC(=O)c3ccccn3)cc2)c1-c1ccc(Cl)cc1 | 36.4%
36 | O=C(/C=C/c1c(Cl)nc2sccn12)c1nccs1 | 76.2%
37 | Cc1ccc(S(=O)(=O)Oc2cc(OS(=O)(=O)c3ccc(C)cc3)cc(OS(=O)(=O)c3ccc(C)cc3)c2)cc1 | 104%
38 | COc1cccc(-c2nn(-c3ccccc3)cc2-c2ccnc(NCCCNC(=O)c3ccc(F)cc3)c2)c1 | 18.6%
39 | COc1ccc(-c2cc(-c3ccc(Nc4nc(Nc5ccc(Cl)cc5)nc(Nc5ccc(Cl)cc5)n4)cc3)nc(N)c2C#N)cc1 | 32.4%
40 | O=C(c1ccccc1)N1N=C(c2ccccc2)CC1c1nnc2n(Cc3ccccc3)c(=O)c3c4c(sc3n12)CCCC4 (stereo not given) | 96.4%
